# Source: PubChem BioAssay AID686978 (National Center for Advancing Translational Sciences (NCATS), 2013)
# The campaign covered roughly 420,000 compounds. About 64,000 (15%) were called active. Not shown: some 27% with an inconclusive outcome. The call rests on the fitted dose curve; in most records, active means well fitted inhibition curve with a large enough effect; inconclusive means small, poorly fitted or top-dose-only effect; inactive means flat fitted curve, though single readings scatter. The list is a sample of the results. Where a call stands in place of a potency, no number is given.
# Assay: qHTS for Inhibitors of human tyrosyl-DNA phosphodiesterase 1 (TDP1): qHTS in cells in absence of CPT; further: nearly all actives have a fitted effect of over 55% in size
# Details: DT40 Tdp1-/- hTDP1 cells, no CPT, ATP luminescence, 48 h; activity change, negative = growth inhibition: at 46.2 µM (top of the series)
# How it was run: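 Luminescent ATP content (CellTiter-Glo) served as the growth readout. Knockout chicken DT40 cells expressing human TDP1 were exposed to compounds without camptothecin for a minimum 48 hr at 37 °C.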
# Potency means the concentration at half of the fitted maximal effect.
row,SMILES,Potency
1,S=c1[nH]nc(-c2ccco2)n1/N=C/c1ccc(Br)s1,inactive
2,O=C(O)CN1CCN(C(c2ccccc2)c2ccccc2)CC1,inactive
3,COc1ccccc1CNC(=O)COC(=O)c1cccs1,inactive
4,CC(OC(=O)c1cccnc1Cl)C(=O)NC1CCCCC1 (stereo not drawn),inactive
5,Cc1ccc(C(C)(C)C)c(OCCCCN2CCCC2)c1,29.1 µM (active)
6,Cc1cccc(NC(=O)/C=C/c2ccc3c(c2)OCO3)n1,18.4 µM (active)
7,NC(=O)Cn1cc(/C=N\NS(=O)(=O)c2ccccc2)c2ccccc21,inactive
8,CSc1ncnc2c1ncn2CCCNCC(C)c1ccccc1 (stereo not drawn),inactive
9,CC1CCc2sc3nc(N4CCN(CCO)CC4)n4ncnc4c3c2C1 (stereo not drawn),inactive
10,O=C(COC(=O)c1c2c(nc3ccccc13)/C(=C\c1cccs1)CCC2)Nc1ccccc1Cl,13 µM (active)
11,CCCCc1c(O)nc2n(c1=O)CCS2,inactive
12,C=CCN1CN(S(=O)(=O)c2ccc(OC)cc2)c2nc3ccccc3nc21,inactive
13,CSCCC(NC(=O)COc1ccccc1)C(=O)OCCOc1ccc(F)cc1 (stereo not drawn),inactive
14,O=C(COC(=O)/C=C/c1cccc(Cl)c1)NCc1cccs1,inactive
15,CCOC(=O)c1sc(N)c(C#N)c1COC(=O)C1=COCCO1,inactive
16,Cc1cc(NC(=O)CSc2nc(=O)cc(N)n2-c2ccc(F)cc2)no1,inactive
17,O=C(O)c1ccc(OCC2CCCO2)cc1 (stereo not drawn),inactive
18,COc1ccc(C2CC(c3ccc([N+](=O)[O-])cc3)=NN2C(C)=O)cc1 (stereo not drawn),14.6 µM (active)
19,CCOc1ccc(N(CC(=O)NCC2CCCO2)S(=O)(=O)c2ccc(C)cc2)cc1 (stereo not drawn),inactive
20,COc1ccc(OC)c(-c2noc(N3CCN(c4cc(Cl)ccc4C)CC3)n2)c1,25.9 µM (active)
21,COc1ccc(C)cc1S(=O)(=O)N1CCN(S(=O)(=O)c2cc(C(=O)O)ccc2C)CC1,inactive
22,CCCCc1ccc(NC(=S)NCCCN2CCOCC2)cc1,inactive
23,CCc1nc(SCC(=O)NNC(=O)c2ccc(C)cc2)c2ccccc2n1,inactive
24,CCOC(=O)c1cnc(-n2nc(C)cc2C)nc1Nc1cccc(C(C)=O)c1,8.2 µM (active)

row,SMILES,Potency
1,O=C(CSc1nc2nccnc2c(=O)n1Cc1cccs1)Nc1ccccc1F,inactive
2,COc1cccc(CNC(=O)C2CCC(CNS(=O)(=O)c3cccs3)CC2)c1 (stereo not drawn),inactive
3,COc1ccc(-c2cc(C(=O)Nc3sc4c(c3C(N)=O)CCCC4)no2)cc1,inactive
4,COc1cccc(-n2c(=O)c3c(C)c(C(=O)N(C)C)sc3n(Cc3cccc(C)c3)c2=O)c1,inactive
5,CC(C)(C)C(=O)N1CCC[C@@]1(CO)C(=O)O,inactive
6,N#Cc1c(NC(=O)C2CCCO2)sc2c1CCCCC2 (stereo not drawn),inactive
7,CC(C)C(NC(=O)c1ccc(Cl)cc1)C(=O)O (stereo not drawn),inactive
8,CCc1nc2nc(C)c(NS(=O)(=O)c3ccc4c(c3)CCCC4)c(=O)n2[nH]1,inactive
9,CCC1C(=O)c2ccccc2N(C)C1=O (stereo not drawn),inactive
10,CCCCOCCCNC(=O)c1ccccc1OCC,inactive
11,CCOc1cc(C2C(C(=O)OC)=CN(C3CCCC3)C=C2C(=O)OC)cc(Br)c1O,inactive
12,COc1ccccc1N1CCN(c2ncnc3onc(-c4cccc(Cl)c4)c23)CC1,inactive
13,Cc1cc(NS(=O)(=O)c2ccccc2)no1,inactive
14,C[N+]1(CCNC(=O)/C=N/O)CCCCC1,inactive
15,CCCC[C@@H]1CN=C(N)N1CCc1cccc(F)c1,5.8 µM (active)
16,COc1ccc(C(=O)c2c(C)c(CCC#N)n3ccccc23)c(OC)c1,20.6 µM (active)
17,CN(C)S(=O)(=O)c1ccc(N2CCCC2=O)c([N+](=O)[O-])c1,inactive
18,COc1cc(C2C(C(=O)Nc3ccccc3OC)=C(C)Nc3ncnn32)ccc1O (stereo not drawn),inactive
19,CCOc1ccc(-c2c(C)n([O-])c3c([n+]2=O)CCCC3)cc1,inactive
20,COc1cccc(N2C(=O)CC(N3CCc4ccccc4C3)C2=O)c1 (stereo not drawn),inactive
21,O=C(NCCc1ccc(Cl)cc1)c1ccc2c(c1)N(Cc1ccc(F)cc1)C(=O)CS2,29.1 µM (active)
22,C=CCN1CC(C)/C(=N\O)CC1C (stereo not drawn),inactive
23,COc1ccc(-n2c(=O)c(C)nc3cnc(N4CCOCC4)nc32)cc1,inactive
24,CCOC(=O)N1CCN(C(=O)C2CC(c3ccc(F)cc3)=NO2)CC1 (stereo not drawn),inactive
